Reference: PubChem BioAssay (Tox21)
Several values for one entry are separate records, joined by “and”; a condition that tells them apart may be missing. Equal values may be shown once. Results filed as inconclusive are left out. The source holds several records for some structures; these can differ, active in one and inactive in another. Activity calls are given as the source filed them. Unless noted, calls follow the shape of the dose curve; as a rule, active = well fitted curve in the direction sought with a large enough effect in the repeat runs; inconclusive = weak or mixed curves; inactive = no such curve, though single readings can be large; an effect the other way counts as inactive or inconclusive. Starred links: 1 amine or outer side, 2 acyl side, 3 side chain; linkers in the order of their positions; H or OH if unused. Positions of bridges follow the written chain, without caps; N, C: chain ends. Non-standard residues stand in square brackets, D forms with d. Residues, ends and D or L forms follow the SMILES beside them. Chains are numbered I, II in the order given. Actinocin(9to1) = Cc1c2oc3c(C)ccc(C(=O)[*:1])c3nc-2c(C(=O)[*:2])c(N)c1=O; NMeV = CN[C@H](C(=O)O)C(C)C; Sar = CNCC(=O)O

Columns and labels:
[1] = qHTS assay to identify small molecule agonists of the estrogen receptor alpha (ER-alpha) signaling pathway in the presence of an antagonist - cell viability counter screen (AID 1259386);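 also: cells exposed to compounds for 22 h at 37 °C before the viability read; nearly all actives have a fitted effect of over 30% in size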; also: potency is read from the fitted curve at half-maximal effect; as to activity change, negative = cytotoxicity: series mostly up to about 92 µM
Method in brief: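 Steps: 5-day stripped-FBS culture; seed and incubate 24hr; add ICI-182,780 (10.0nM final); pin 15-point compound titration; incubate 22hr at 37C; add CellTiter-Fluor at 21hr; read fluorescence.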

[2] = target: Progesterone receptor (Homo sapiens) (UniProt P06401); test: qHTS assay to identify small molecule agonists of the progesterone receptor (PR) signaling pathway (AID 1346784; calls by dose curve; also: nearly all actives have a fitted effect of over 30% in size)
Method in brief: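 Agonist qHTS: compounds pinned onto 3,000 PR-UAS-bla HEK 293T cells per well in charcoal-stripped serum medium, 16hr at 37C, then beta-lactamase activity measured by LiveBLAzer FRET fluorescence after 2 hours at room temperature.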

[3] = target: Progesterone receptor (Homo sapiens) (UniProt P06401); test: qHTS assay to identify small molecule antagonists of the progesterone receptor (PR) signaling pathway (AID 1346795; active = well fitted inhibition curve with a large enough effect in the signal ratio in the repeat runs, not every such curve was filed as active; the % refers to the signal ratio; also: potency is read from the fitted curve at half-maximal effect)
Method in brief: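 Antagonist mode with agonist R5020 at 1 nM final and 16 hr incubation at 37C. Reporter was beta-lactamase driven by UAS in HEK293T (PR-UAS-bla), 2% charcoal-stripped serum; signal from LiveBLAzer FRET substrate, 2 hr at room temperature.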

[4] = qHTS assay to identify small molecule antagonists of the progesterone receptor (PR) signaling pathway - cell viability counter screen (AID 1346798); also: series mostly up to about 92 µM; nearly all actives have a fitted effect of over 50% in size
Method in brief: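 Cytotoxicity read as CellTiter-Glo luminescence (30 min, room temperature) in the same wells as the beta-lactamase readout. HEK293T PR-UAS-bla cells in charcoal-stripped 2% FBS received compound and R5020, then 16 h at 37C, 5% CO2.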

[5] = qHTS assay to identify small molecule agonists of the progesterone receptor (PR) signaling pathway - cell viability counter screen (AID 1346799; calls by dose curve; also: nearly all actives have a fitted effect of over 45% in size; also: potency is read from the fitted curve at half-maximal effect)
Method in brief: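 Cytotoxicity measured by CellTiter-Glo luminescence (30 min, RT) in the same wells as the PR beta-lactamase agonist read. Those HEK293T cells had 16 h compound treatment at 37 C in 2% charcoal-stripped FBS medium.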

[6] = qHTS assay to identify small molecule antagonists of the TGF-beta/Smad signaling pathway - cell viability counter screen (AID 1346824); also: nearly all actives have a fitted effect of over 50% in size
Method in brief: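 Cytotoxicity counter-screen run in the same wells as the beta-lactamase Smad reporter read: CellTiter-Glo luminescence after 30 min at room temperature. HEK 293T SBE-bla cells had 5 hr compound exposure at 37 C with TGF-beta1 (0.25 ng/mL stock).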

[7] = qHTS assay to identify small molecule agonists of the TGF-beta/Smad signaling pathway - cell viability counter screen (AID 1346829); also: top concentration of the series differs between compounds; nearly all actives have a fitted effect of over 45% in size
Method in brief: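 Tox21 qHTS format: SBE-bla HEK 293T cells treated with DMSO-dissolved compounds for 5 hr; CellTiter-Glo luminescence after 30 min at room temperature.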

[8] = qHTS assay to identify small molecule agonists of the TGF-beta/Smad signaling pathway (AID 1346859; active = well fitted activation curve with a large enough effect in the signal ratio in the repeat runs, not every such curve was filed as active; the % refers to the signal ratio; also: series mostly up to about 77 µM)
Method in brief: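 Fluorescence (ex 405 nm; em 460 and 530 nm) was read 2 h after LiveBLAzer FRET substrate at RT. The preceding compound treatment of overnight-plated SBE-bla HEK293T cells lasted 5 h at 37 C.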

[9] = Human pregnane X receptor (PXR) small molecule agonists, qHTS cell viability counter screen (AID 1346977); also: nearly all actives have a fitted effect of over 50% in size; also: potency is read from the fitted curve at half-maximal effect
Method in brief: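 Same-well viability read: CellTiter-Fluor added after 23 hr compound exposure, fluorescence measured 1 hr later. Cells were PXR-Luc HepG2 seeded at 2,000/well in 5% charcoal-stripped FBS medium, rested 5 hr before dosing at 37 C.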

[10] = Caspase-3/7 induction in HepG2 cells by small molecules, qHTS assay (AID 1346978); also: nearly all actives have a fitted effect of over 15% in size; also: potency is read from the fitted curve at half-maximal effect
Method in brief: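 Caspase-3/7 induction was measured by Caspase-Glo 3/7 luminescence (30 min, room temperature) after a 17 hr compound exposure of wild-type HepG2 cells seeded at 2,000 per well and pre-incubated 5 hr.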

[11] = Caspase-3/7 induction in CHO-K1 cells by small molecules, qHTS cell viability counter screen (AID 1346979); also: nearly all actives have a fitted effect of over 35% in size; also: potency is read from the fitted curve at half-maximal effect
Method in brief: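 Cytotoxicity counter screen: CellTiter-Fluor added to compound-treated wild-type CHO-K1 cells at 16 h (37C, 5% CO2), fluorescence measured 1 h later; same wells as caspase-3/7 measurement.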

[12] = Caspase-3/7 induction in CHO-K1 cells by small molecules, qHTS assay (AID 1346980); also: nearly all actives have a fitted effect of over 15% in size; also: potency is read from the fitted curve at half-maximal effect
Method in brief: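 Luminescent Caspase-Glo 3/7 read (30min, room temperature) quantified apoptosis induction. Cells were wild-type CHO-K1, treated with compound for 17hr at 37 C and 5% CO2.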

[13] = Caspase-3/7 induction in HepG2 cells by small molecules, qHTS cell viability counter screen (AID 1346981); also: nearly all actives have a fitted effect of over 30% in size; also: potency is read from the fitted curve at half-maximal effect; as to activity change, negative = cytotoxicity: series mostly up to about 92 µM
Method in brief: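 The parent HepG2 line is plated at 2,000 cells per well and rested 5 hr before compound pinning from DMSO stocks. Following a 16-hr treatment at 37 C, a fluorogenic live-cell substrate (CellTiter-Fluor) reports viability after 1 hr.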

[14] = target: Nuclear receptor subfamily 1 group I member 2 (Homo sapiens) (UniProt O75469); test: Human pregnane X receptor (PXR) small molecule agonists, qHTS assay (AID 1346982); also: nearly all actives have a fitted effect of over 35% in size
Method in brief: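 After plating in 5% charcoal-stripped FBS and a 5 hr rest, PXR-Luc HepG2 cells received compounds in DMSO. Following 24 hr at 37 C, ONE-Glo was added and light output read.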

[15] = target: Cytochrome P450 2D6 (Homo sapiens) (UniProt P10635); test: Cytochrome P450 Family 2 Subfamily D Member 6 (CYP2D6) small molecule antagonists: luciferase reporter qHTS assay (AID 1671196); also: series mostly up to about 120 µM; nearly all actives have a fitted effect of over 50% in size
Method in brief: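 Quantitative HTS of Tox21 chemicals against CYP2D6 using a luminescent proluciferin substrate. After NADPH addition, 1 h room-temperature reaction; luminescence recorded 20 min post detection reagent.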

[16] = target: Thyrotropin-releasing hormone receptor (Homo sapiens) (UniProt P34981); test: qHTS assay to identify small molecule antagonists of the thyrotropin-releasing hormone receptor (TRHR) signaling pathway (AID 1346877; active = well fitted inhibition curve with a large enough effect in the repeat runs, not every such curve was filed as active; also: series mostly up to about 51 µM)
Method in brief: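 Human TRHR in HEK293 cells; inhibition of the intracellular calcium rise triggered by 1 nM TRH was followed by fluorescence over 3 min. Compounds were run at 15 concentrations, three replicates each.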

[17] = target: Thyrotropin-releasing hormone receptor (Homo sapiens) (UniProt P34981); test: qHTS assay to identify small molecule agonists of the thyrotropin-releasing hormone receptor (TRHR) signaling pathway (AID 1346891; calls by dose curve; also: series mostly up to about 58 µM)
Method in brief: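 Agonist-mode intracellular calcium readout: kinetic fluorescence over 3 min at 1 s intervals after compound addition to TRHR-HEK293 cells (18 h seeded, 2 h dye-loaded at 37 C). Fifteen concentrations, triplicates.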

[18] = target: Nuclear receptor subfamily 1 group I member 2 (Homo sapiens) (UniProt O75469); test: CYP3A4 induction through human pregnane X receptor (PXR) by small molecules, qHTS assay (AID 1346984); also: nearly all actives have a fitted effect of over 40% in size
Method in brief: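 Human PXR activation is tracked via CYP3A4 promoter-luciferase in DPX-2 (HepG2) cells. Compounds treat cells for 24hr at 37C, and luminescence is read after One-Glo.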

[19] = target: Nuclear receptor subfamily 1 group I member 2 (Homo sapiens) (UniProt O75469); test: Human pregnane X receptor (PXR) activation by small molecules, qHTS assay (AID 1346985); also: nearly all actives have a fitted effect of over 40% in size
Method in brief: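 DPX-2 cells (HepG2 co-transfected with a PXR response element and a CYP3A4-promoter luciferase construct) were seeded at 2,000 per well, rested 5 hr at 37C, then exposed to DMSO-dissolved compounds for 24 hr. Activation was read as luciferase luminescence.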
% is scaled to controls: 0 for no effect and ±100 for the full control effect.

Sequence of Progesterone receptor (Homo sapiens) (P06401 whole entry, looked up): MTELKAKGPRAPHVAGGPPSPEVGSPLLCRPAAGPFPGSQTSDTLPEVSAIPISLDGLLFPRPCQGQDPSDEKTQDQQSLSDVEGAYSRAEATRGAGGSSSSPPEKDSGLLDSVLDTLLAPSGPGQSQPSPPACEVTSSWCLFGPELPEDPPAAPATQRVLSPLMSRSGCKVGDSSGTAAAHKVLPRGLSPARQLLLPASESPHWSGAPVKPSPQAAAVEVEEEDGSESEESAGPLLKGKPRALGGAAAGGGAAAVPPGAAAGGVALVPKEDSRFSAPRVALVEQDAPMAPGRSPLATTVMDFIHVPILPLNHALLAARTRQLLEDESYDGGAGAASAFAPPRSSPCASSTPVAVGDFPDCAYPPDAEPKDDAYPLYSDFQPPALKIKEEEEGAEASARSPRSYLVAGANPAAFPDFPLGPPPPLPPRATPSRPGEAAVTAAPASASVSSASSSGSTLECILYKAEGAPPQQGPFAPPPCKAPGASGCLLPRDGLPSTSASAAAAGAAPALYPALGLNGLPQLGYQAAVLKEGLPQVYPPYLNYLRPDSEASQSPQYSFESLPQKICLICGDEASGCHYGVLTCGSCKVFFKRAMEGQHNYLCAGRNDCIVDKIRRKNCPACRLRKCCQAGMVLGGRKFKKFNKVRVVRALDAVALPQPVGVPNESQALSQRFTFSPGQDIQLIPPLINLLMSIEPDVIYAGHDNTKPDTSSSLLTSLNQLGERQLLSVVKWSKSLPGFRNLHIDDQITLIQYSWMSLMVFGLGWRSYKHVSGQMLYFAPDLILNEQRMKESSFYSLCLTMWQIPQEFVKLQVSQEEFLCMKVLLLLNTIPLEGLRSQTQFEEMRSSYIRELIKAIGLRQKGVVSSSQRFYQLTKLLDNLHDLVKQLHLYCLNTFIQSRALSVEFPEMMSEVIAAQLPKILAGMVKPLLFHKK
Sequence of Cytochrome P450 2D6 (Homo sapiens) (P10635 whole entry, looked up): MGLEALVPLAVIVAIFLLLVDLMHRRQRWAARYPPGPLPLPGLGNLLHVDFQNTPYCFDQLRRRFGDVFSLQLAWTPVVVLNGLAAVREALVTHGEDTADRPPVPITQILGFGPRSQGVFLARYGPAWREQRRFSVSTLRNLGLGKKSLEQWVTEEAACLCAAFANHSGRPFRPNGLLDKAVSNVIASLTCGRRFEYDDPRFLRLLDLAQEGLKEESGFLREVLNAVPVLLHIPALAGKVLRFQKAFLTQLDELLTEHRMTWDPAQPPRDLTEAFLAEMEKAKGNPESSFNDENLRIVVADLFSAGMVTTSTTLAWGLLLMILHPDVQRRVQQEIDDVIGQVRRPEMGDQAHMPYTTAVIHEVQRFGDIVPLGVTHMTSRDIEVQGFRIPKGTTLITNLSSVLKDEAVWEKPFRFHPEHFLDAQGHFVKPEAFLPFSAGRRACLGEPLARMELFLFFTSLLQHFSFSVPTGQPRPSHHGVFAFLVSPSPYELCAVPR
Sequence of Nuclear receptor subfamily 1 group I member 2 (Homo sapiens) (O75469 whole entry, looked up): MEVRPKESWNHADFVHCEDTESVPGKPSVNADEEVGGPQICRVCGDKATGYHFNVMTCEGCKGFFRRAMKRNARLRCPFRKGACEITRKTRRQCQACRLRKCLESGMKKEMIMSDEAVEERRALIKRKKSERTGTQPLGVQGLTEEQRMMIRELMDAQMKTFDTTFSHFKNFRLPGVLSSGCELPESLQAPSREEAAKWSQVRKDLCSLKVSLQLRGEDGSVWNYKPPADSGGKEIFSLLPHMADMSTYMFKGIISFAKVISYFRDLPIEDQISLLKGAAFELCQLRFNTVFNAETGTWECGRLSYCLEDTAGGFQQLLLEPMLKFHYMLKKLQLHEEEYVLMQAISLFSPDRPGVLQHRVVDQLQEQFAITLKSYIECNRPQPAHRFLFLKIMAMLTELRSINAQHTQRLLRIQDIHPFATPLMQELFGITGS
Sequence of Thyrotropin-releasing hormone receptor (Homo sapiens) (P34981 whole entry, looked up): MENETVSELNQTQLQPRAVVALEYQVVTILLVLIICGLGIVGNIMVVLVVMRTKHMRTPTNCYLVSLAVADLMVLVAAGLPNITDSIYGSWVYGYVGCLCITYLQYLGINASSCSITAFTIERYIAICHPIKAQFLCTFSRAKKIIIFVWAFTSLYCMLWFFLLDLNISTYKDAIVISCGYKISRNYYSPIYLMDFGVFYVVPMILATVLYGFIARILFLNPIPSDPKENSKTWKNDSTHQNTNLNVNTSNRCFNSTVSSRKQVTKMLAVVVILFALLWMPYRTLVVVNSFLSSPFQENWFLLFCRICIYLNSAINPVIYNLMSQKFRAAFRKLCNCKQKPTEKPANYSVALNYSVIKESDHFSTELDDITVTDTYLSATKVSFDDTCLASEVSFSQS

O=C(O)CP(=O)(O)O
inactive: Potency [1] | Potency [2] | Potency [3] | Potency [4] | Potency [5] | Potency [6] | Potency [7] | outcome [8] | Potency [9] | Potency [10] | Potency [11] | Potency [12] | Potency [13] | Potency [14] | Potency [15]

Cc1c2oc3c(C)ccc(C(=O)N[C@@H]4C(=O)N[C@H](C(C)C)C(=O)N5CCC[C@H]5C(=O)N(C)CC(=O)N(C)[C@@H](C(C)C)C(=O)O[C@@H]4C)c3nc-2c(C(=O)N[C@@H]2C(=O)N[C@H](C(C)C)C(=O)N3CCC[C@H]3C(=O)N(C)CC(=O)N(C)[C@@H](C(C)C)C(=O)O[C@@H]2C)c(N)c1=O (I: T[dV]P[Sar][NMeV] / II: T[dV]P[Sar][NMeV]; ester I:1-I:C, II:1-II:C; linker I:N-II:N via Actinocin(9to1))
inactive: Potency [2] | Potency [6] | Potency [7] | Potency [16] | Potency [17] | Potency [14] | Potency [18] | Potency [19] | Potency [15]
active: Potency [1] 26.6 µM and 10.6 µM | Potency [3] 26.6 nM and 33.5 nM | Potency [9] 29.8 nM and 47.3 nM | Potency [10] 13.3 nM and 18.8 nM | Potency [11] 375 nM and 188 nM | Potency [12] 188 nM and 335 nM | Potency [13] 29.8 µM and 15 µM

O=C1CC2(CCCC2)CC(=O)N1CCCCN1CCN(c2ncccn2)CC1
5.45 µM (active) and inactive: Potency [5]
inactive: Potency [1] | Potency [2] | Potency [4] | Potency [6] | Potency [7] | outcome [8] | Potency [16] | Potency [17] | Potency [9] | Potency [12] | Potency [13]
54.5 µM (active) and inactive: Potency [11]

NC(Cc1ccc(Cl)cc1)C(=O)O (stereo not given)
inactive: activity change, negative = cytotoxicity [1] 2.8% [at 0.349 µM] | activation [2] -4.74% [at 0.349 µM] | activity change, negative = cytotoxicity [4] -9.96% [at 0.348 µM] | activity change, negative = cytotoxicity [5] -7.43% [at 0.349 µM] | viability change, negative = cytotoxic [6] 4.44% [at 0.29 µM] | activity change, negative = cytotoxicity [7] -10.5% [at 0.29 µM] | activation [8] 0.242% [at 0.29 µM] | activity, negative = inhibition [16] -6.16% [at 0.194 µM] | activation [17] 0.0344% [at 0.218 µM] | activity change, negative = cytotoxicity [9] 6.84% [at 0.349 µM] | caspase activation [10] -0.871% [at 0.349 µM] | activity change, negative = cytotoxicity [11] 10.4% [at 0.349 µM] | caspase-3/7 activation [12] 1.39% [at 0.349 µM] | activity change, negative = cytotoxicity [13] -2.01% [at 0.349 µM] | activation [14] -5.94% [at 0.349 µM] | activity change, negative = inhibition [15] -0.77% [at 0.435 µM]
